This is one part of a sample in which hits are shown more often than they occur.
ClpP mod: qHTS Assay for Activators of ClpP; 1.9% of 340,000 active; purified B. subtilis ClpP, FRET peptide cleavage, 20 min; ATP-dependent Clp protease proteolytic subunit (Bacillus subtilis (strain 168)), P80244; Potency, µM (highest dose often 57.5 µM), without a hit: at the highest dose activity change, negative = active; AID 651965, 2013; active means well fitted falling curve with a large enough effect; inconclusive means small, poorly fitted or top-dose-only effect; inactive means no such curve, though single readings can be large or run the other way; further: potency means the concentration at half of the fitted maximal effect; the source files actives as falling curves though it sought activators and does not explain the sign; nearly all actives have a fitted effect of over 65% in size
Target sequence (P80244 whole entry, looked up): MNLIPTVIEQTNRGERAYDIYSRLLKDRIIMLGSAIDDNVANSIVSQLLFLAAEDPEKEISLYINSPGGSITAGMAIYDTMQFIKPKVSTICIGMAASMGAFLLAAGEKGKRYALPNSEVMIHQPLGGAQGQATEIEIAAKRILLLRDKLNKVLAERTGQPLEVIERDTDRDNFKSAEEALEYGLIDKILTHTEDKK
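ClpP 10 microg/mL final, pH 8 Tris/KCl buffer with BSA, glycerol, Tween-20; compound pinned in; FRET-FV substrate; RT 20 min; Ex320/Em430; ΔFRET vs ADEP 5.8 microM, DMSO, no enzyme.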
CBFb RUNX1 block: CBF-beta/RUNX1 interaction disruption | Q01196+Q13951 | AlphaScreen CBFb-His/RUNX1-biotin binding, biochemical | Potency, µM (titrated, usually from 59.8 µM), inactives show at the top dose activity, negative = inhibition, hits mostly inhibitors | 230,000 tested, under 10 active | AID 1477; further: % of control where 0% means no effect
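Compounds were screened at multiple concentrations against a preformed CBF-beta(His)/RUNX1(biotin) complex (30 nM of each) for 15 min at room temperature, followed by 90 min with nickel and streptavidin beads and AlphaScreen reading.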
a7 integrin act: integrin-mediated muscular dystrophy alleviation activation; AID 624291; Potency, µM (series often up to 38.3 µM), without a hit: at the highest dose activation, hits mostly activators; alpha7betagal myoblasts, beta-gal FDG fluorescence, 48 h; 0.064% of 350,000 active;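 further: potency means the concentration at half of the fitted maximal effect; 100% = response of the positive control SU9516; nearly all actives have a fitted effect of over 60% in size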
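Alpha7betagal+/- myoblasts (passage 13) were plated 16-24 hr, then exposed to compounds (1:260 dilution of DMSO stock) for 48 hours at 37C. After MPER lysis, β-galactosidase reporter activity was read as FDG fluorescence (ex 480/em 540) after 30 minutes.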
Glioma ERSR ind: induces the endoplasmic reticulum stress response in human glioma cells; Potency, µM, for inactives: at the highest dose activation, hits mostly activators; U87-MG GRP78 promoter luciferase reporter, 16 h; 0.02% of 420,000 active; AID 602332; further: potency means the concentration at half of the fitted maximal effect; series mostly up to about 76 µM; % of control where 0% means no effect; nearly all actives have a fitted effect of over 35% in size
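Stably transfected U87-MG human glioma cells carrying a GRP78-based luminescent sensor were seeded at 1000 cells/well, pin-dosed with compounds and incubated 16 h. Luciferase reagent was then added, and end-point luminescence was read after 10 min at room temperature.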
Apoferritin bind: candidate novel general anesthetic via apoferritin binding; 0.074% of 350,000 active; P02791; apoferritin/1-aminoanthracene competitive binding, fluorescence; Potency, µM (doses to about 77.5 µM), without a hit: top-dose activity change, negative = displacement, usual class: inhibitors; further: potency means the concentration at half of the fitted maximal effect; on the % scale 0 is the no-effect control and ±100 the full control effect; nearly all actives have a fitted effect of over 20% in size
Target sequence (P02791 2-175 limits assumed): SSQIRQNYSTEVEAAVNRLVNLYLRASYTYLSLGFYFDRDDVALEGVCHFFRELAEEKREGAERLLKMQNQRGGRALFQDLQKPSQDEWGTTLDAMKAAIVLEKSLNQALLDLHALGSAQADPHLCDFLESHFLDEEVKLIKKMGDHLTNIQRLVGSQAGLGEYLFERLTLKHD
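10 uM apoferritin + 50% sat. 1-AMA, PBS; cpd 10 min RT; Ex380/Em535 endpoint; normalized to free probe vs complex; 4-param Hill fit; propofol titration as pos. ctrl.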
N370S GC mod: inhibits or activates N370S mutant glucocerebrosidase. P04062. N370S GC spleen homogenate, 4MU-glucoside fluorescence. Potency, µM (titrated, usually from 59.4 µM), without a hit: at the top dose activity change, negative = inhibition, usual class: inhibitors. 0.092% of 330,000 active;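 further: potency means the concentration at half of the fitted maximal effect; 0% = full enzyme activity and -100% = no enzyme basal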
Active calls of the source: *; ? = inconclusive; . = not tested or not shown; ! = not active in a repeat; [ ] = remark or other dose. Unless noted, the call rests on the fitted dose curve; in most records, active means well fitted curve in the direction sought with a large enough effect; inconclusive means small, poorly fitted or top-dose-only effect, or another doubt; inactive means no such curve, though single readings can be large; an effect the other way counts as inactive or inconclusive.

SMILES	ClpP mod	CBFb RUNX1 block	a7 integrin act	Glioma ERSR ind	Apoferritin bind	N370S GC mod
CCc1cccc2c(C(O)c3c[nH]c4ccccc34)c[nH]c12 (stereo not drawn)	-18.1%	.	.	-0.6%	.	.
CCC(C)NC(=O)CN(c1cc(C)cc(C)c1)S(=O)(=O)c1c(C)[nH]c(=O)[nH]c1=O (stereo not drawn)	-1.6%	-2.6%	22.2%	4.6%	2.9%	10µM*
c1ccc(-c2ncnc3cc4n(c23)CCC4)cc1	28.2µM*	8.8%	19.1%	-6.9%	-6.8%	6.2%
CC(=O)c1cccc(NS(=O)(=O)c2c(C)nc3sc(C)cn3c2=O)c1	-0.7%	.	.	-4.2%	-15.1%	.
COc1cc2nc(N3CCN(C)CC3)nc(NC(C)C)c2cc1OC	4.1%	.	.	.	.	.
Cc1ccccc1N=C1Nc2ccc(Cl)cc2N[C@]12C[C@H]1CCCC(=O)N3CC[C@@H](C2)[C@@H]13	-0.8%	.	.	-1.0%	.	.
Cn1nccc1C(=O)NCC1CCC2(CCN(Cc3cccc4ncccc34)CC2)O1 (stereo not drawn)	.	.	.	-4.6%	.	.
CC1CCCC(C)N1C(=O)Cc1ccccc1 (stereo not drawn)	-2.8%	-2.9%	2.3%	0.6%	12.6µM*	-4.9%
Cc1ccc(CNC(=O)c2cc(COc3c(F)cccc3F)on2)s1	.	21.7%	21.0%	-1.9%	12.6µM*	-15.2%
CCS(=O)(=O)NCCc1cc2cc(C)c(C)cc2[nH]c1=O	-6.5%	1.0%	0.4%	-0.8%	-17.9%	6.7%
Cc1ccc(S(=O)(=O)c2c(N)n(/N=C/c3ccco3)c3nc4ccccc4nc23)cc1	8.91µM*	-26.9%	6.2%	-0.6%	-6.3%	7.5%
CC(NS(=O)(=O)c1cccc(Cl)c1)C(=O)Nc1ccc(-c2nc3ccccc3s2)cc1 (stereo not drawn)	35.5µM*	5.9%	1.8%	3.7%	-4.8%	-1.4%
CC(C)N(C(=O)CO/N=C/c1cccc([N+](=O)[O-])c1)C(C)C	-3.9%	8.6%	14.2%	-1.4%	44.7µM*	-2.9%
COc1ccccc1-c1nc(C(N)=O)c2[nH]c(=O)n(-c3cccc(C)c3)c2n1	20µM*	-4.6%	23.1%	0.0%	-18.7%	?
CCOC(=O)c1ccc(N2CCN(c3ccc(F)cc3)CC2)c(NC(=O)Nc2cccc(OC)c2)c1	28.2µM*	-9.0%	-16.1%	-2.8%	-13.6%	1.3%
COc1cccc(Nc2nc(-c3cccs3)nc3ccccc23)c1	.	30.0%	22.1%	-2.4%	43.7%	12.6µM*
Cc1ccc(-n2c(CCC(=O)O)ccc2-c2cccs2)cc1C	11.2µM*!	-11.8%	4.9%	2.3%	-0.6%	15.9%
CCC(CC)C(=O)N1CC(=O)Nc2ccc(C)cc2C1c1ccccc1 (stereo not drawn)	-1.2%	.	0.0%	-2.4%	-15.4%	-3.7%
O=C(NCC1Cc2cc(F)cc(-c3cnccn3)c2O1)c1cccc(Cl)c1 (stereo not drawn)	.	.	.	-0.5%	.	.
CC(C)(C)n1ncc2c(=O)n(Cc3cc(F)ccc3Cl)cnc21	.	.	.	-2.7%	.	.
COC(=O)C1=CN(C)C=C(C(=O)OC)C1c1ccsc1	7.94µM*	4.3%	2.6%	-2.3%	320.1%	?
COC(=O)c1ccc2nc(NC(=O)C(C)(C)C)sc2c1	.	4.7%	-50.5%	-15.1%	-15.6%	12.3%
CCn1c(-c2cccnc2)nc2cc(NC(=O)COC)cc(C(=O)N3CC[C@@H]4CCCC[C@H]4C3)c21	.	.	.	-3.4%	.	.
O=C(Cn1nc(-c2ccccc2)ccc1=O)NCc1ccc(F)cc1	-11.1%	2.6%	9.6%	3.5%	?	3.0%
COc1ccc2c(c1)OC(C)CN(CCNC(=O)c1csc(-c3cccs3)n1)C2 (stereo not drawn)	.	.	.	-3.3%	.	.
SMILES	ClpP mod	CBFb RUNX1 block	a7 integrin act	Glioma ERSR ind	Apoferritin bind	N370S GC mod
CCOC(=O)c1sc(C)c2c1NC(C)(c1ccccc1)NC2=O (stereo not drawn)	31.6µM*	0.7%	-2.1%	-2.3%	-13.4%	29.6%
COc1nc(-c2ccc(C)cc2)ccc1-c1noc(-c2ccco2)n1	28.2µM*	2.4%	12.1%	7.6%	-23.3%	10.2%
Nc1c(S(=O)(=O)c2ccccc2)c2nc3ccccc3nc2n1/N=C/c1ccco1	11.2µM*	-21.5%	-6.8%	-4.6%	-9.5%	6.9%
Cc1ccc(N(CC(=O)Nc2ccccc2C(=O)NCc2ccco2)S(=O)(=O)c2ccccc2)cc1C	22.4µM*	-12.1%	9.6%	-5.0%	-12.3%	16.7%
O=C(NCc1cnc2ccccn12)C1CCC(=O)N(Cc2cccc(F)c2)C1 (stereo not drawn)	15.8µM*	.	-1.2%	-5.2%	-6.6%	-0.1%
CN(C)CCNc1nc(-c2ccco2)c2c(c1C#N)CC(C)(C)OC2	?	4.5%	-9.6%	-3.9%	24.3%	?
COc1ccc(CC(=O)Nc2ccc3c(c2)C(=O)N(CCC(=O)O)C3=O)cc1	-1.5%	.	0.3%	1.0%	-5.9%	7.0%
Cc1ccc(CN2CCNC(=O)C2CC(=O)NC2CCCCCC2)cc1 (stereo not drawn)	-3.9%	.	-36.8%	-3.3%	?	-10.4%
CCCC(=O)Nc1nc2nc(-c3ccccc3)cc(-c3ccccc3)n2n1	12.6µM*	1.1%	2.4%	-1.9%	-11.4%	-0.7%[12.8 µM]
N#Cc1nc(COc2ccc(-c3ccccc3)cc2)oc1N1CCC(C(N)=O)CC1	-2.6%	.	.	-2.4%	.	.
O=C(c1ccccc1)C(CCc1ccccn1)CCc1ccccn1	3.55µM*	.	26.5%	1.5%	.	.
Cc1ccc(Cn2cnc3c(cnn3C(C)(C)C)c2=O)cc1F	.	.	.	-2.4%	.	.
COc1ccc(N(CC(=O)Nc2cc(Cl)ccc2OC)S(=O)(=O)c2c(C)[nH]c(=O)[nH]c2=O)cc1	1.0%	.	0.0%	-0.9%	?	?
CCOC(=O)c1sc2c(c1C)C(c1cccs1)C1=C(CCCC1=O)N2 (stereo not drawn)	4.47µM*	25.2%	-6.5%	0.9%	426.9%	?
O=C(NCc1ccccc1)C(CCc1ccccc1)n1c(=O)c(-c2cc3ccccc3[nH]2)nc2ccccc21 (stereo not drawn)	11.4%	.	.	.	.	.
NNC(=O)c1cc2c(ccc3ccccc32)o1	.	-2.1%	-0.9%	9.4%	-3.0%	2.8%
O=S1(=O)CCO[C@H]2CCCC[C@@H]2N1Cc1cccc(F)c1	1.4%	.	.	-3.1%	.	.
COc1ccc(C2NC(=O)c3ccccc3N2)cc1OC (stereo not drawn)	?	0.5%	-23.9%	3.5%	32.1%	2.7%
COc1ccc(-c2csc3ncnc(Nc4cccc(F)c4)c23)cc1	-11.1%	.	.	0.0%	76.8%	.
ClC(Br)=C(n1cnc2ccccc21)n1cnc2ccccc21	25.1µM*	10.4%	8.4%	-0.8%	0.8%	9.6%
